# Experimental data published in PubChem BioAssay.
# Records with an inconclusive call do not appear. Calls of active or inactive are those of the source. Rule as the data show it, unless noted: active = fluorescence slope change above about 50%; inconclusive = mostly about 31% to 49%; inactive = weaker than that.
# Tests used:
# [1] = target: ATP-dependent translocase ABCB1 (Homo sapiens) (UniProt P08183); test: MDR1 (ABCB1) efflux transporter inhibition, cell-based (AID 377); conditions: MDR1-expressing cells, fluorescent substrate accumulation slope; stronger effect = higher value; concentration not given here
# [2] = circadian clock period modulators, cell-based, LOPAC library, luminescence reporter (AID 2774; call rule not given here;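 also: values are relative to mean of DMSO wells on each plate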); conditions: circadian reporter cells, at 7 µM, actives lie on both sides
# [3] = system: Hepatitis C virus NS3 helicase; test: HCV NS3 helicase inhibitors, primary screen, biochemical, fluorescence polarization, LOPAC1280 library (AID 687035; in the data active = inhibition above about 37%); conditions: Purified HCV NS3 helicase, Cy5-dT15 ssDNA binding fluorescence polarization; stronger effect = higher value; concentration not given here
# [4] = Cy5 fluorescence quenching or enhancement artefacts, artefact control for HCV NS3 helicase inhibitor project, biochemical, LOPAC1280 (AID 687037; call rule not given here); conditions: Cy5-DNA-NS3h complex fluorescence interference counterscreen
# Chain of ATP-dependent translocase ABCB1 (Homo sapiens) (P08183 whole entry, looked up): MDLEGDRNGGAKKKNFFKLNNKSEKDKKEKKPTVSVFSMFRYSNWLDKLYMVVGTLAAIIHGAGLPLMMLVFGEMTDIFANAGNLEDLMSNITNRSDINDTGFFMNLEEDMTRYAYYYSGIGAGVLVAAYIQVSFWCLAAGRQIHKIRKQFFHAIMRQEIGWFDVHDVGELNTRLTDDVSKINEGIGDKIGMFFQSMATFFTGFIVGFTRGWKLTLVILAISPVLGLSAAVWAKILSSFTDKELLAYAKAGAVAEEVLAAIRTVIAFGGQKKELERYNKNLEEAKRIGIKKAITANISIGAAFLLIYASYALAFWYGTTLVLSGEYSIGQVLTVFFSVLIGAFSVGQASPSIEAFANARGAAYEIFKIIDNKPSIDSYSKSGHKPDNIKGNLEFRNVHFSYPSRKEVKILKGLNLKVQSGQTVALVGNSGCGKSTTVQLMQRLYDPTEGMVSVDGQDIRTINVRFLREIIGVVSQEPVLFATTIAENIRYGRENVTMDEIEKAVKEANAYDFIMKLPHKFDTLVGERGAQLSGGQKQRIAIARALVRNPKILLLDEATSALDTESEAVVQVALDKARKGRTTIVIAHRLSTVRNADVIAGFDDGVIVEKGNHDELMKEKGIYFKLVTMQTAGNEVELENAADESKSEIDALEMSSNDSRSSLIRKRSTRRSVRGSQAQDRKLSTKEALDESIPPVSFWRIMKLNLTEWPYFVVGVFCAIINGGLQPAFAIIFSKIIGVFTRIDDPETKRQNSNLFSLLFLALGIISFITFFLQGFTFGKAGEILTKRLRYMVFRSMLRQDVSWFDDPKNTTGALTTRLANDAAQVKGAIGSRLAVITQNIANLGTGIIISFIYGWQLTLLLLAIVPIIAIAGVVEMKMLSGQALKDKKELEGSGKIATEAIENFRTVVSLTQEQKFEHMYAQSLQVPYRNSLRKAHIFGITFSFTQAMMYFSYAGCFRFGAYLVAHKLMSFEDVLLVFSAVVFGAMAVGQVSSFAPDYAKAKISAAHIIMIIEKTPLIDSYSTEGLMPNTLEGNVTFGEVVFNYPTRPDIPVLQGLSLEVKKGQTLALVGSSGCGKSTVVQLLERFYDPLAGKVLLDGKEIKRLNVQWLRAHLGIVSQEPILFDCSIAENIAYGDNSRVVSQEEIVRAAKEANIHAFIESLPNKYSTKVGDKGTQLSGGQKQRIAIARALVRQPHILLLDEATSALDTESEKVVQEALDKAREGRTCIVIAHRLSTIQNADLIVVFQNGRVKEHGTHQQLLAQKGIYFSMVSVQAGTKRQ
smiles,measurement,setting,value
CN1[C@@H](C[C@H](O)c2ccccc2)CCC[C@H]1CC(=O)c1ccccc1,fluorescence slope change,[1],26.3% (inactive)
CC(C)NC[C@@H](O)c1ccc(O)c(O)c1,period change,[2],-0.08 h (inactive)
same,inhibition,[3],-5% (inactive)
same,fluorescence ratio (interference),[4],0.9 (inactive)
c1ccc(CNc2ncnc3nc[nH]c23)cc1,fluorescence slope change,[1],11.7% (inactive)
CNCCC=C1c2ccccc2C=Cc2ccccc21,fluorescence slope change,[1],58% (active)
Nc1nc(=S)c2ncn([C@@H]3O[C@H](CO)[C@@H](O)[C@H]3O)c2[nH]1,fluorescence slope change,[1],59.6% (active)
CCCCC[C@H](O)/C=C/[C@@H]1[C@@H](C/C=C\CCCC(=O)O)[C@@H](O)C[C@H]1O (tested in a mixture with another compound),fluorescence slope change,[1],101% (active)
O=C1OC(C(O)CO)C(O)=C1O (stereo unspecified),fluorescence slope change,[1],10.1% (inactive)
O=C1OC(CN2CCOCC2)CN1N=Cc1ccc([N+](=O)[O-])o1 (stereo unspecified),fluorescence slope change,[1],11.7% (inactive)
CNc1ncnc2c1ncn2[C@@H]1O[C@H](CO)[C@@H](O)[C@H]1O,fluorescence slope change,[1],64.6% (active)
